# Results reported in PubChem BioAssay (NCI).
# The panel holds about 83,000 compounds, 20% with a hit somewhere; the sample as a whole holds those more often.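 Single-dose data. Exposure time 48 hours. Values below 10 considered active.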 Calls of active or inactive are those of the source.
# System: K-562 leukemia
# Assay: NCI-60 one-dose screen, 48 h (100 = growth as untreated, 0 = no growth, -100 = all killed)
# Conditions: 10 µM unless noted
row,Structure (SMILES),growth
1,COc1cccc2cc(-c3nc(C4CCC(C(=O)O)CC4)n4ncnc(N)c34)[nH]c12 (stereo not given),14% (inactive)
2,CNC(=O)c1cc(Oc2ccc3nc(NC(=O)Nc4ccc(Cl)c(C(F)(F)F)c4)sc3c2)ccn1,47.2% (inactive)
3,C[C@@H](Oc1cc(-n2cnc3ccc(CN4CCN(C)CC4)cc32)sc1C(N)=O)c1ccccc1C(F)(F)F,6.08% (active)
4,Oc1ccc(C(c2ccc(O)cc2)C(Cl)(Cl)Cl)cc1,79.7% (inactive)
5,C[C@H](NC(=O)c1c(N)nn2cccnc12)c1cc2cccc(C#Cc3cnn(C)c3)c2c(=O)n1-c1ccccc1,17.4% (inactive)
6,COc1cc(CCc2cc(NC(=O)c3ccc(N4C[C@@H](C)N[C@@H](C)C4)cc3)n[nH]2)cc(OC)c1,8.61% (active)
7,CNC(=O)CN1CCC(Oc2cc3c(Nc4cccc(Cl)c4F)ncnc3cc2OC)CC1,60.9% (inactive)
8,Cc1oc2c(C(=O)N/N=C\c3ccc(O)cc3O)c[nH]c2c1C,11.2% (inactive)
9,CCCCCc1ccc(C)cc1OC(=O)CCl,98.8% (inactive)
10,COc1cc2ncnc(Oc3cccc(NC(=O)Nc4cc(C(C)(C)C(F)(F)F)on4)c3)c2cc1OC,2.56% (active)
11,COc1cc(Nc2ncc3c(n2)-c2ccc(Cl)cc2C(c2c(F)cccc2OC)=NC3)ccc1C(=O)O,44.9% (inactive)
12,CC[C@H](Nc1ncnc2nc[nH]c12)c1nc2cccc(F)c2c(=O)n1-c1ccccc1,83.6% (inactive)
13,CN1CCN(CCOc2cc(OC3CCOCC3)c3c(Nc4c(Cl)ccc5c4OCO5)ncnc3c2)CC1,5.29% (active)
14,Nc1nc(Nc2ccccc2)c(C=Nc2ccccc2)c(=O)[nH]1,90.4% (inactive)
15,CNC(=O)c1cc(Oc2cccc3nc(Nc4ccc(Oc5ccccc5)cc4)ccc23)ccn1,41% (inactive)
16,CN1CC[C@@H](c2c(O)cc(O)c3c(=O)cc(-c4ccccc4Cl)oc23)[C@@H]1CO,4.81% (active)
17,Cc1[nH]n(C(N)=S)c(=O)c1N=Nc1ccc(S(=O)(=O)Nc2ccncn2)cc1,103% (inactive)
18,COCCN1CCN(Cc2ccc(-c3n[nH]c4c3C(=O)c3c(NC(=O)NN5CCOCC5)cccc3-4)cc2)CC1,-0.714% (active)

row,Structure (SMILES),growth
1,CN(c1ncccc1CNc1nc(Nc2ccc3c(c2)CC(=O)N3)ncc1C(F)(F)F)S(C)(=O)=O,4.58% (active)
2,COc1cc(N2CCC(N3CCN(C)CC3)CC2)ccc1Nc1ncnc(Nc2ccccc2S(=O)(=O)C(C)C)n1,94% (inactive)
3,O=C(COc1ccc(/C=C2\Cc3ccc(Cl)cc3C2=O)cc1)Nc1nccs1,121% (inactive)
4,O=C(c1ccc(/C=C/c2n[nH]c3ccccc23)cc1)N1CCNCC1,12.4% (inactive)
5,O=C(O)C1(Cc2cccc(Nc3nccs3)n2)CCC(Oc2cccc(Cl)c2F)CC1 (stereo not given),33.9% (inactive)
6,Cc1cc(O)cc(-c2c(-c3ccnc(-c4cccnc4)c3)cnn2C)c1,57.8% (inactive)
7,Cc1c(CN2CCN(C(=O)[C@H](C)O)CC2)sc2c(N3CCOCC3)nc(-c3cnc(N)nc3)nc12,17.6% (inactive)
8,CN1CCN(c2ccc(C(=O)Nc3n[nH]c4ccc(Cc5cc(F)cc(F)c5)cc34)c(NC3CCOCC3)c2)CC1,-47.8% (active)
9,C#Cc1cccc(Nc2ncnc3cc(OCCOC)c(OCCOC)cc23)c1,51.3% (inactive)
10,COc1ccc(Nc2ncccc2NC(=O)c2cn(Cc3cccc(Oc4ccccc4)c3)nn2)cc1,73.8% (inactive)
11,O=C1NC(=O)[C@@H](c2cn3c4c(cccc24)CCC3)[C@@H]1c1c[nH]c2ccccc12,9.6% (active)
12,Cc1cc(-c2cc(O)ccc2Cl)cc2nnc(Nc3ccc(OCCN4CCCC4)cc3)nc12,-63.9% (active)
13,C=CCN(/C=C1/C(=O)O[C@H](COC)[C@@]2(C)C1=C(O)C(=O)C1=C2[C@H](OC(C)=O)C[C@]2(C)C(=O)CC[C@@H]12)CC=C,40.9% (inactive)
14,CNC(=O)c1nn(C)c2c1C(C)(C)Cc1cnc(Nc3ccc(N4CCN(C)CC4)cc3)nc1-2,5.4% (active)
15,CC(C)Nc1cc(-c2c[nH]c(C(=O)N[C@H](CO)c3cccc(Cl)c3)c2)c(Cl)cn1,19.8% (inactive)
16,COc1ccc(Cc2cc(-c3ccccc3C)n[nH]c2=O)cc1,110% (inactive)
17,CC(C)[C@@H]1CC[C@@H]2[C@@H]1[C@H](OC(=O)/C=C/c1ccccc1)[C@]1(C(C)C)C[C@@H](OC(=O)CO)[C@@]2(C)O1,78.3% (inactive)
